# Reference: the supplement of paper PMC10127200
# Counter-ions that a name gives are not always drawn.
# Experiments:
# Experiment in all cases: Euclidean distance of Cell Painting phenotypic profile (signed KS, 77 features) to DMSO centroid (dimensionless distance); 5 or 10 uM (library dependent); higher = stronger phenotypic change vs DMSO (phenoactivity)
# Details in all cases: 48 h
# [1] = system: 786-O
# Summary of the method: (§1)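 Library compounds were applied at 10 or 5 uM, depending on the library, with 0.1% DMSO final, for 48 h to five cancer lines and a healthy fibroblast line. After staining, cells were imaged confocally at 20X across 9 fields per well, and Harmony extracted 77 features, each scored as a signed Kolmogorov-Smirnov statistic against vehicle wells on the same plate. Phenoactivity is the Euclidean distance between each profile and the median vehicle profile, with profiles first plate-position corrected, correlation-weighted and averaged over replicates at the top dose.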
# [2] = system: A549
# Summary of the method: as §1
# [3] = system: DU145
# Summary of the method: as §1
# [4] = system: FB
# Summary of the method: as §1
# [5] = system: HEPG2
# Summary of the method: as §1
# [6] = system: OVCAR4
# Summary of the method: as §1
Compound,Euclidean distance [1],Euclidean distance [2],Euclidean distance [3],Euclidean distance [4],Euclidean distance [5],Euclidean distance [6]
CCCCCCCN(CC)CCCC(O)c1ccc(NS(C)(=O)=O)cc1 (configuration not stated) [Ibutilide Fumarate],1.19,0.555,1.13,1.27,1.2,1.47
C[C@@H](N)c1ccc(C(=O)Nc2ccnc3[nH]ccc23)cc1,1.87,3.06,3.16,3.73,2.26,2.05
CCCCC(CC)CN1CN(CC(CC)CCCC)CC(C)(N)C1 (configuration not stated) [Hexetidine],0.942,4.33,6.71,2.79,0.954,5.33
NS(=O)(=O)Cc1noc2ccccc12 [Zonisamide],1.61,0.951,0.986,0.762,0.835,1.9
O=C(O)CCc1nc(-c2ccccc2)c(-c2ccccc2)o1 [Oxaprozin],1.01,0.794,0.541,0.987,1.16,1.28
C=C[C@@H]1C[C@]1(NC(=O)[C@@H]1C[C@@H]2CN1C(=O)[C@H](C(C)(C)C)NC(=O)O[C@@H]1C[C@H]1CCCCCc1nc3ccc(OC)cc3nc1O2)C(=O)NS(=O)(=O)C1CC1 [Grazoprevir],1.16,1.31,1.33,1.88,0.937,1.22
CNC(=O)CN(CCN(CCN(CC(=O)[O-])CC(=O)NC)CC(=O)[O-])CC(=O)[O-].O.[Gd+3] [Gadodiamide Hydrate],1.58,0.803,1.3,1.38,0.469,0.986
CC(C(=O)O)c1ccc(C(=O)c2ccccc2)s1 (configuration not stated) [Tiaprofenic acid],1.13,0.629,0.684,0.967,0.859,0.857
N#C/C(=C\c1ccc(O)c(O)c1)C(=O)NCc1ccccc1 [AG-490 (Tyrphostin B42)],1.55,1.52,1.17,1.34,0.804,0.729
N[C@@H]1CCCCN(c2c(F)cc3c(=O)c(C(=O)O)cn(C4CC4)c3c2Cl)C1 [Besifloxacin HCl],0.849,1.19,0.808,0.781,0.864,0.585
O=C1NCCc2[nH]c(-c3ccncc3)cc21,3.08,0.97,1.24,3.06,2.81,3.15
COc1c(C)c2c(c(O)c1C/C=C(\C)CCC(=O)OCCN1CCOCC1)C(=O)OC2 [Mycophenolate Mofetil],2.59,3.61,2.11,3.32,2.76,3.19
COc1ccccc1OCCNCC(O)COc1cccc2[nH]c3ccccc3c12 (configuration not stated) [Carvedilol Phosphate],2.5,2.28,1.98,1.66,2.55,1.81
Cc1ccc(Nc2nccc(N(C)c3ccc4c(C)n(C)nc4c3)n2)cc1S(N)(=O)=O [Pazopanib],2.13,1.89,2.31,2.44,1.94,1.78
OC(CCN1CCCC1)(c1ccccc1)C1CCCCC1 (configuration not stated) [Procyclidine HCl],0.828,0.891,0.562,1.87,1.33,0.869
CC(CN(C)C)CN1c2ccccc2Sc2ccccc21 (configuration not stated) [Alimemazine Tartrate],1.33,1.55,1.73,2.43,2.13,1.33
Cc1cccc(-c2[nH]c(CNc3ccccc3F)nc2-c2ccc3ncnn3c2)n1 [Vactosertib ?(TEW-7197)],1.71,1.61,1.41,1.83,1.26,1.5
O=c1[nH]c(=O)n([C@H]2C[C@H](O)[C@@H](CO)O2)cc1C(F)(F)F [Trifluridine],2.89,3.28,2.74,1.07,3.56,2.85
NC(=O)c1ccc(OCCCN2CC3CCCC3C2)cc1 (configuration not stated),1.32,1.16,1.39,1.36,0.495,1.23
C[C@@H](c1nc(-c2ccc(C#N)cc2)cs1)[C@](O)(Cn1cncn1)c1cc(F)ccc1F [Isavuconazole],1,1.45,1.02,0.654,1.55,1.43
O=C1Nc2ccccc2/C1=C1/Nc2ccccc2C1=O [Indirubin],1.05,1.12,0.786,0.965,1.58,1.03
Cc1c(-c2ccc(O)cc2)n(Cc2ccc(OCCN3CCCCCC3)cc2)c2ccc(O)cc12 [Bazedoxifene Acetate],4.76,4.78,3.21,4.56,4.37,3.76
NC(=O)c1ccc(-c2nc(-c3ccccn3)c(-c3ccc4c(c3)OCO4)[nH]2)cc1,1.59,2.49,1.48,1.91,2.52,2.61
c1coc(CNc2ncnc3[nH]cnc23)c1 [Kinetin],1.36,1.02,0.682,1.33,0.627,1.72
O=C(O)/C=C/c1ccc(Cn2ccnc2)cc1 [Ozagrel HCl],0.843,0.862,1.12,0.899,1.97,1.61
CCN(CC)CCCC(C)Nc1nc(C)cc(Nc2ccc3nc(C)cc(N)c3c2)n1 (configuration not stated),0.637,0.976,0.753,0.932,2.01,1.16
CCCCCCCCN=C(N)NC(N)=NCc1ccc(Cl)c(Cl)c1 [Olanexidine Hydrochloride semihydrate],5.91,4.86,6.25,6.15,3.98,5.78
